The full ranking holds about 68,000 sequences; the median of “fluorescence intensity (a.u.)” is about 9,100, and the highest 2% start at about 16,000. Many of the other results were omitted from the sample, so the highest values are more common in it than they were.

We go through 42 sequences from article PMC7819943, “Rice protein-binding microarrays: a tool to detect cis-acting elements near promoter regions in rice”.

In the test the target is OsWRKY34 (Oryza sativa, UniProt Q0JBA9 1-250). As to the kind of experiment: protein-binding microarray (RPBM); PBS, 2% BSA, 51.3 ng/ul salmon testes DNA, 50 uM zinc acetate, 200 nM TF, 25 C, 1 h; high values mean tight binding. As to conditions: protein: recombinant; tags: N-terminal polyhistidine and DsRed monomer fusion (pET32a); label: CyDye5-dUTP incorporated in the synthesized complementary strand; 3' TTTTT single-stranded linker to array surface; dsDNA, one strand shown. An outline of the steps: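 Binding signal here means per-feature fluorescence intensity in arbitrary units. The values were read on an Axon 4000B scanner after a custom Agilent array, double-stranded by primer extension with Cy5-dUTP, was incubated with 200 nM protein at 25 °C for 1 h in PBS with 2% BSA, salmon testes DNA and 50 µM zinc acetate, then washed. The proteins were transcription factors with an N-terminal polyhistidine tag and DsRed, expressed in E. coli BL21-CodonPlus and purified on Ni–NTA.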
Sequence of OsWRKY34 (Q0JBA9 entry or part of it): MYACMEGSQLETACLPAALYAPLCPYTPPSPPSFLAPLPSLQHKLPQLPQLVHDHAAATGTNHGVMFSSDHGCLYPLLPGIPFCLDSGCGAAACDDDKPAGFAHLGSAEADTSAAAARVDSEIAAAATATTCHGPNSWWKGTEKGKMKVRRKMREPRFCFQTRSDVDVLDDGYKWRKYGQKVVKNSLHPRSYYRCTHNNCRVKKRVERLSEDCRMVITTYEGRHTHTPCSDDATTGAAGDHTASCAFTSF
Consider “ACTTTGATTGGGCTGGGTTCATATGAGATTAGGGGAAAAACGGAGTCACCTAGTGCAG”, for which the binding signal is 13500 fluorescence intensity (a.u.). Take “GCCCGTTGCTCATCTCTCTCATCGTTTATCGCATTAAAATCGGAGTCACCTAGTGCAG”: the binding signal was 17900 fluorescence intensity (a.u.). To “CACCACCTTTGTTTGCTGCTCTCCATTTTTTTTCTTCGTTCGGAGTCACCTAGTGCAG” belongs 10200 fluorescence intensity (a.u.).

Take “TTCACACACGAGTAATTGCAGCCTTGCTTTCTCGAAAAAACGGAGTCACCTAGTGCAG”: the binding signal was 17100 fluorescence intensity (a.u.).

With “TTCTTTTTTTGTGGGGAGAGGCGGGCTGTTTTTTTCTTGCCGGAGTCACCTAGTGCAG”, the binding signal is 15900 fluorescence intensity (a.u.).

As to “TTTCCTCCGTCCCTGAGCTGTACTCGCGCCAATCAATCATCGGAGTCACCTAGTGCAG”, the binding signal is 9570 fluorescence intensity (a.u.). “CTGTGTTTTCTATTTTTCTCTGTTTTACATCTATCTTCTTCGGAGTCACCTAGTGCAG”: the binding signal was 19100 fluorescence intensity (a.u.).

For “ATATTTATTAGTTGGCGTGTATGTAAAACTTGTGTGTTTCCGGAGTCACCTAGTGCAG”, the binding signal was 8400 fluorescence intensity (a.u.). As for “AATGTATGATGCCGTTGACTTTTCGACTAACGTTTGACCACGGAGTCACCTAGTGCAG”, the figure is 29200 fluorescence intensity (a.u.); as for “GGGCGGAGGCGGGGATCGCGGCGGGAGGGGTGGATCCATGCGGAGTCACCTAGTGCAG”, 17400 fluorescence intensity (a.u.); as for “ACCTAATATTTCCCGTGTTCTCTTCTACGAAAACGTATTTCGGAGTCACCTAGTGCAG”, 10500 fluorescence intensity (a.u.). In the case of “ATAAAATAGTTGACTGGCTATCTTCTACTCCACTTGGTATCGGAGTCACCTAGTGCAG”, the binding signal is 8860 fluorescence intensity (a.u.). Consider “CCAATTCGCCATCCGTCTGTCGACCGCATCTTAATATCCGCGGAGTCACCTAGTGCAG”, for which the binding signal is 17400 fluorescence intensity (a.u.). As for “TCCCGATATCATATTATAACCCTTCTAGAAATCTAATGTTCGGAGTCACCTAGTGCAG”, the figure is 8160 fluorescence intensity (a.u.). Regarding “GTCTGTGAATGTTTTATTTGCCTTGTCTGAACTATCTTTACGGAGTCACCTAGTGCAG”, the binding signal is 11400 fluorescence intensity (a.u.). In the case of “AATGTTGTCCTGTCGGCTGCTTCTGCTCCAACGTCAAGTTCGGAGTCACCTAGTGCAG”, the binding signal is 8140 fluorescence intensity (a.u.). For the sequence “CTCGAACCACTGACCATCCCGTCCACACTGCACCGCGCTACGGAGTCACCTAGTGCAG”, the binding signal is 8260 fluorescence intensity (a.u.). “GTGGAGTTGCTTTCTCCTCCTCCTTGTTTGGGTTGGGTGCCGGAGTCACCTAGTGCAG”: the binding signal was 11900 fluorescence intensity (a.u.). To “CAACCTCTTGCTAACTTTCCTTTGAGTCTATCTCTCTCATCGGAGTCACCTAGTGCAG” belongs 10700 fluorescence intensity (a.u.). Consider “CCGGTGGGGTGGGGAATTCGGCGGAGGAAGACGACGACGACGGAGTCACCTAGTGCAG”, for which the binding signal was 9250 fluorescence intensity (a.u.). To “CGGGTAGGGTGGGGTGGGGCGGGGTGGGGTTGGCGGCGACCGGAGTCACCTAGTGCAG” belongs 39500 fluorescence intensity (a.u.).

As for “GAAAAGCCACTAATCTCCAACCTCGTCTACACTTCTCCAACGGAGTCACCTAGTGCAG”, the binding signal is 8970 fluorescence intensity (a.u.). As for “GGGCGGTTCTTCTTCTTCGTCTTCGTCTTGGCGCCGGTCGCGGAGTCACCTAGTGCAG”, the binding signal was 17200 fluorescence intensity (a.u.). As for “CAGACTTTTCAGCTTCGGTTTCCCTTGTTTCTGATCTTTCCGGAGTCACCTAGTGCAG”, the figure is 8440 fluorescence intensity (a.u.); as for “TTATCAAATATTCCATCCGTCTTTTTTGATATTTTAATTTCGGAGTCACCTAGTGCAG”, 9840 fluorescence intensity (a.u.); as for “ATGTTTGACTTTTTTTTAAAAAATTTATATTTTTTTAAATCGGAGTCACCTAGTGCAG”, 8390 fluorescence intensity (a.u.).

For “TTTATTTCCTAGATTAATTCTGATATGTTTCTATGTTTTACGGAGTCACCTAGTGCAG”, the binding signal is 9260 fluorescence intensity (a.u.). Regarding “TGTTTTTCCTGTGTTTTGCAATCCTCTGTTTTACACTTACCGGAGTCACCTAGTGCAG”, the binding signal was 13000 fluorescence intensity (a.u.). To “GGAGGTGGGGAGGGGAGGAGAGGGGAAGAAGGAAGAAAAACGGAGTCACCTAGTGCAG” belongs 13300 fluorescence intensity (a.u.). To “ACAAATGGTCAAACGTTGGTCGAAAAGTCAACGGCGTCATCGGAGTCACCTAGTGCAG” belongs 13700 fluorescence intensity (a.u.). “CTTAGGTCAACACCGAAAACTAATCACCATGTTGACTTTGCGGAGTCACCTAGTGCAG”: the binding signal is 9710 fluorescence intensity (a.u.).

In the case of “AACCTTTCTATAGATTTTTTTTTTTTACAAAAACACATCACGGAGTCACCTAGTGCAG”, the binding signal was 11700 fluorescence intensity (a.u.). “GACAGCGTGAATTCGAGGGATTTCTTGGCTGGTTTGGTTGCGGAGTCACCTAGTGCAG”: the binding signal was 10100 fluorescence intensity (a.u.).

As for “GCAAGATCTCCATGATGCGACAGCTCTACCGTTACAATTACGGAGTCACCTAGTGCAG”, the binding signal is 8100 fluorescence intensity (a.u.). To “TATATGTTTGGCGCTCAAAACCTAATAGTAGTTCTTATGTCGGAGTCACCTAGTGCAG” belongs 8300 fluorescence intensity (a.u.); to “CATGGTGACATGTTGTGGGGCTGTGTCTTGTGGGTACAGTCGGAGTCACCTAGTGCAG”, 8650 fluorescence intensity (a.u.); to “TTTGACATCATTGACTTTTTAGCACATATTTGACCGTTCGCGGAGTCACCTAGTGCAG”, 14400 fluorescence intensity (a.u.). To “GCGTTGAGGGCAGGCGGCGGCGCTTGGTGGCGGTGGGGCACGGAGTCACCTAGTGCAG” belongs 8370 fluorescence intensity (a.u.); to “TCGGTACTCTTGCTGAAGCAATCCTTTCTTCCTTGCCTAACGGAGTCACCTAGTGCAG”, 9140 fluorescence intensity (a.u.); to “TCGTAGGGTGCGGGGTGGCTGCCTGTCTCCTTCGCCTCGCCGGAGTCACCTAGTGCAG”, 9680 fluorescence intensity (a.u.). As for “CTAACCCGCGCCCCAACCCTAGCCGCCTCCGCCCCGCCTCCGGAGTCACCTAGTGCAG”, the figure is 8920 fluorescence intensity (a.u.); as for “GTGTGTTGGTTGTCACAGTACTGTGTGGTGGTGGTGGAAGCGGAGTCACCTAGTGCAG”, 9220 fluorescence intensity (a.u.).
